# Compound activity (PubChem BioAssay)
# BJeLR lethal: kills HRASV12-expressing BJeLR cells; hit rate 0.17% among 300,000; BJeLR (HRASV12) viability, CellTiter-Glo ATP luminescence, 48 h; inhibition, % (no concentration beside the values); in the data active means inhibition above about 50%
# GDH-TPI inh: inhibits GDH-TPI coupling enzymes, artifact for Mtb FBA screen; GDH-TPI coupled enzyme counterscreen, NADH absorbance; hit rate 1.2% among 360,000; AID 588335; inhibition, % at 4.8 µM; in the data active means inhibition above about 30%;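 further: 0% = DMSO wells and 100% = wells lacking the enzyme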
# PfHsp40 yeast: restores yeast growth despite PfHsp40 toxicity; S. cerevisiae expressing PfHsp40, growth rescue, ATP luminescence; growth rescue, % at 12.5 µM; hit rate 0.68% among 340,000; in the data active means growth rescue above about 28%, passing the limit was not always enough;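 further: yeast W303a lacking pdr1 and pdr3 grown in galactose medium; growth measured after three days at 30 °C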
# PrP UTR inh: suppresses PrP 5' UTR mRNA reporter expression; cell-based PrP 5' UTR mRNA reporter, plate reader; inhibition, % (no concentration beside the values); AID 488862; hit rate 0.35% among 340,000; in the data active means inhibition above about 52%; further: 0 = median of the neutral control wells
# PrPC surface inh: inhibitors of human cell surface prion protein PrPC; hit rate 0.43% among 370,000; P04156; TR-FRET read-out; inhibition, % at 13.8 µM; in the data active means inhibition above about 24%; further: 0% = median of the test wells and 100% = reference compound wells
# FBA Mtb inh: Mtb fructose-bisphosphate aldolase inhibition | inhibition, % at 1 µM | purified M. tuberculosis FBA, fluorescence read-out | hit rate 2.3% among 360,000 | P9WQA3; in the data active means inhibition above about 27%;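 further: 0% = vehicle and 100% = reference inhibitor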
# Target sequence (P9WQA3 whole entry, looked up): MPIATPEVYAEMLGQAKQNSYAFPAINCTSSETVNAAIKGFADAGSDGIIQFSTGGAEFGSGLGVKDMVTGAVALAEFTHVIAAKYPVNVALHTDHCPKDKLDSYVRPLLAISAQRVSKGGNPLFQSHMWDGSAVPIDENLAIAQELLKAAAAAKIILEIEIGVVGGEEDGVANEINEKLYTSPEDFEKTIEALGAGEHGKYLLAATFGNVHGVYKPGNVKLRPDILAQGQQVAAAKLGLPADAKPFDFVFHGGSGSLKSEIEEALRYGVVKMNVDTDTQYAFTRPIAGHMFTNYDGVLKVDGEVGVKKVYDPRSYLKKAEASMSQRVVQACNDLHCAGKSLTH
# * = called active by the depositor; x = no result given; + = active, no number. This is a sample that favours compounds with a hit; in the whole collection about 4.5% have one here.
SMILES,BJeLR lethal,GDH-TPI inh,PfHsp40 yeast,PrP UTR inh,PrPC surface inh,FBA Mtb inh
O=C(Nc1cccc(-c2csc(Nc3ccccc3)n2)c1)c1ccccc1,-7,7,73*,-21,8,0
CCNc1ccc(C(=O)OCC)cc1NC(=O)c1cc(S(=O)(=O)N2CCOCC2)ccc1C,-3,12,113*,3,3,2
Nc1cc2[nH]c(=O)c3ccccc3c2cc1Br,x,21,0,-13,6,11
C/C(=C\CNc1ncnc2nc[nH]c12)CO,-3,-2,0,-10,4,0
CCNC(=S)NNC(=O)c1cc(-c2cccc(OCC)c2)nc2ccccc12,0,10,5,-22,-1,3
CC(=O)Nc1sc(N/N=C\c2ccc(O)cc2)nc1-c1cccs1,9,44*,1,-41,-2,-1
COc1ccc(-c2cc(-c3ccc(OC)cc3)nc(-c3ccc4c(c3)NC(=O)CO4)c2)cc1,-4,32*,1,-16,-5,1
CCOC(=O)C1CCN(C(=O)c2cc3c(=O)n4ccccc4nc3n2C)CC1,8,16,-1,-17,-5,133*
CCOC(=O)c1cc(NC(=O)c2ccccc2)c(=O)oc1-c1ccccc1,14,33*,1,-8,3,2
CCOc1ccc(-n2c(N)c(C(=O)NCc3ccco3)c3nc4ccccc4nc32)cc1,-11,18,-1,-6,x,52*
Cn1c(=O)c2cc(NC(=O)CC(C)(C)C)ccc2n1-c1ccccc1F,x,6,x,x,4,174*
CNc1cncc(-c2cccnc2)n1,x,21,x,x,1,+
COC(=O)C1=CN(c2ccc(OC)cc2)C=C(C(=O)OC)C1c1ccc([N+](=O)[O-])cc1,9,0,4,0,-4,1
CC1(C)CC(=O)N(CC(=O)N2CCN(Cc3ccccc3)CC2)c2ccccc2S1(=O)=O,x,x,x,x,-7,x
Cc1c(CCC(=O)NC2CC2)c(=O)oc2c(C)c(O)ccc12,-7,21,-1,-23,x,+
Cc1cc(=O)oc(C)c1C(=O)Nc1ccc(N(C)C)cc1,5,-2,2,-7,5,0
N#CC(C#N)=C(N)/C(C#N)=C/c1cc(O)c(O)c(O)c1,x,23,0,-13,61*,17
COc1ccc(C2CC(c3cccs3)=NN2c2ccc(C=O)cc2)cc1 (centres undefined),-7,x,x,x,3,x
COc1ccc(/C=N/N2CCN(C)CC2)cc1OC,0,16,0,-4,-3,3
CC(C)n1c(O)c(N=NC(=O)CNC(=O)Cc2ccc(Cl)cc2)c2ccccc21,1,29,0,-13,4,-3
CCN(CCCCN1C(=O)c2ccccc2C1=O)c1ccc2c(c1)C(=O)N(C)C2=O,4,43*,0,-4,-6,1
O=C(COC(=O)c1ccc([N+](=O)[O-])o1)Nc1ncc(Cl)cc1Cl,x,3,49*,-24,-20,-2
O=C(NCc1ccncc1)[C@@H]1CCCN1C(=O)[C@@H]1CCCN1C(=O)c1ccccc1,x,x,x,x,3,x
COCCN1CCn2c(nc3cc(NC(=O)c4ccc(OC)cc4)ccc32)C1,-10,3,0,-15,5,11
COC1=C/C(=C/c2c(N)n3nc(CC(=O)N4CCCCC4)sc3nc2=O)C=CC1=O,-8,34*,0,-1,x,2
SMILES,BJeLR lethal,GDH-TPI inh,PfHsp40 yeast,PrP UTR inh,PrPC surface inh,FBA Mtb inh
COc1cc(CC(=O)NC(c2ccccc2)c2ccccc2)cc(OC)c1OC,2,7,-1,-11,12,1
CC(=O)Nc1nc(-c2ccccc2)cc(-c2ccco2)c1C#N,x,16,-1,-56,-18,+
CSCCNC(=O)C1(C)CCN1C(=O)C/C=C/c1ccccc1 (centres undefined),x,15,x,x,9,1
Oc1ccc(C=NC2CCCCC2)cc1,-10,37*,0,-1,5,-4
CNC(=O)c1cc2c(s1)-c1ccccc1CC2,0,17,0,-35,-6,+
O=C(CC(SCCO)c1ccc(F)cc1)c1ccco1 (centres undefined),2,19,1,-24,0,-1
CCN1CCN(C(=O)c2cc(-c3ccco3)nc3ccccc23)CC1,x,12,-2,x,-4,130*
Nc1c(Cl)ncnc1N/N=C/c1cccnc1,6,40*,-2,-29,-12,2
Cc1noc(C)c1NC(=O)N(C)C[C@@H]1Oc2ccc(NC(=O)Cc3cn(C)c4ccccc34)cc2CC(=O)N([C@H](C)CO)C[C@@H]1C,x,9,0,-10,4,2
Cc1ccc2nc(-c3ccco3)c(Nc3ccccc3)n2c1,-4,9,1,-8,10,192*
CCCC/C=C1/[C@@H](C(C)C)N(Cc2ccc3c(c2)OCO3)C2=N[C@H](c3ccccc3)CC(=O)N21,x,x,x,x,-1,x
O=C(NCCc1ccccc1)OCc1cn(Cc2cccc(C(F)(F)F)c2)nn1,x,x,x,x,22,x
Nc1nnnn1/N=C/c1ccc(Br)cc1,0,7,-3,-4,2,1
CC(/C=C/C=C/c1ccccc1)=N/NC(=O)CNc1ccc(C)cc1,-5,33*,0,-17,8,-3
O=C(O)CCC(=O)Nc1nnc(C(F)(F)F)s1,x,-3,-1,-28,13,-2
O=C(O)c1ccc(N/N=C/c2cn(Cc3ccc(F)cc3)c3ccccc23)cc1,4,44*,2,-7,12,12
COc1ccc(C2C(C(=O)N3CCN(C=O)CC3)CC(=O)N2c2ccc(OC)cc2)cc1 (centres undefined),x,x,x,x,2,x
CCCCNc1c(-c2ccc(-c3ccc(C(C)=O)cc3)c(OC)c2)nc2cnccn12,-7,34*,4,15,x,15
COc1ccc(-c2cn3nc(C)c(C)nc3n2)cc1OC,x,-2,0,-39,-25,0
O=C(/C=C/c1ccccc1)Nc1nnc(-c2ccco2)o1,-3,45*,1,-1,3,-3
COc1ccc(-c2cc(C(=O)N3CCCCCC3)c3cc(C)ccc3n2)cc1,-1,11,-1,-11,-2,153*
Brc1nc(-c2ccccc2)nc(-c2ccccc2)c1Br,51*,5,x,x,-1,-6
CNC(=O)c1cc(NC(=O)N(CCC#N)CCN(C(=O)NC(Cc2ccccc2)C(=O)NC(CC(C)C)C(=O)NC)c2ccccc2)ccc1OC (centres undefined),x,22,0,-16,7,17
